# Data taken from PubChem BioAssay (NCATS).
# Inconclusive results are not listed. Values without a mark were called inactive. Activity calls are given as the source filed them. The call rests on the fitted dose curve; in most records, active means well fitted cell-killing curve with a large enough effect; inconclusive means small, poorly fitted or top-dose-only effect, or effect the other way; inactive means no such curve, though single readings can be large or run the other way.
# Test: Quantitative High-Throughput drug screen in 47 multiple myeloma cell lines against the NCATS MIPE library collection: KMS28PE_JCRB cell viability assay (AID 1918983); further: nearly all actives have a fitted effect of over 35% in size
# Details: KMS28PE multiple myeloma viability, CellTiter-Glo ATP, 48 h; series mostly up to 45.8 µM; viability, % of DMSO control: at the top concentration
# In short: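 Cells were exposed to library compounds for 48 hours, after which ATP was measured by CellTiter-Glo. Signal was taken as median relative luminescence units.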
# Potency means the concentration at half of the fitted maximal effect.
Structure (SMILES),"viability, % of DMSO control [%]",Potency
C[C@]12COC(=O)C[C@@H]1CC[C@@H]1[C@H]2CC[C@@]2(C)[C@H]1CC[C@]2(C)O,123,
C=C[C@@H]1CN2CCC1C[C@@H]2[C@@H](O)c1ccnc2ccccc12 (stereo not given in full),,18.7 µM (active)
CC1=C(O)C(=O)C=C2C1=CC=C1[C@@]2(C)CC[C@@]2(C)[C@@H]3C[C@](C)(C(=O)O)CC[C@]3(C)CC[C@]12C,,0.833 µM (active)
CCN1CCN(C(=O)Cc2ccc(Nc3ncc(F)c(Nc4ccc(C(=O)Nc5ccccc5Cl)cc4)n3)cc2)CC1,,14.8 µM (active)
O=S(=O)(F)Cc1ccccc1,155,
CC(C)[C@]12O[C@@H]1[C@@H]1O[C@]13[C@]1(O[C@H]1C[C@@H]1C4=C(CC[C@@]13C)C(=O)OC4)[C@H]2O,16.3,
O=c1[nH]c2ccccc2n1C1CCN(Cc2ccc(-c3[nH]c4cc5ncnc5cc4nc3-c3ccccc3)cc2)CC1,,20.9 µM (active)
CCCC[N+]1(C)[C@H]2CC(OC(=O)[C@H](CO)c3ccccc3)C[C@H]1[C@H]1O[C@H]12 (stereo not given in full),99.9,
CSCC[C@@H](NC(=O)[C@@H](Cc1ccccc1)NC(=O)CNC(=O)CNC(=O)[C@@H](N)Cc1ccc(O)cc1)C(=O)O,135,
COCC1(CO)C(=O)C2CCN1CC2 (stereo not given),,18.7 µM (active)
c1ccc2c(CN3CCNCC3)cccc2c1,119,
C=C[C@@H]1CN2CCC1C[C@H]2[C@H](O)c1ccnc2ccccc12 (stereo not given in full),,14.8 µM (active)
CCc1c(C(=O)C(N)=O)c2c(OCC(=O)O)cccc2n1Cc1ccccc1,,7.43 µM (active)
C=CCON=C(C[C@H]1O[C@@H]2O[C@]3(C)CC[C@@H]4[C@H](C)CC[C@@H]([C@H]1C)[C@@]24OO3)[C@H]1O[C@@H]2O[C@]3(C)CC[C@H]4[C@H](C)CC[C@@H]([C@@H]1C)[C@@]24OO3,,0.264 µM (active)
COc1ccc2c(c[n+](C)c3c4cc5c(cc4ccc23)OCO5)c1OC,,4.69 µM (active)
COc1cccc2c1[C@]13CCN(CC4CC4)[C@H](C2)[C@]1(OC)CCC(=O)C3,113,
Cc1[nH]nc2ccc(-c3cncc(OC[C@@H](N)Cc4c[nH]c5ccccc45)c3)cc12,,0.833 µM (active)
CC(C)(O)C=CC(=O)[C@](C)(O)[C@H]1[C@H](O)C[C@]2(C)[C@@H]3CC=C4[C@@H](C=C(O)C(=O)C4(C)C)[C@]3(C)C(=O)C[C@@]12C,,1.66 µM (active)
CC[C@@H]1[C@@H](C)O[C@@](O)([C@@H](C)[C@H](O)[C@H](C)[C@H]2OC(=O)C=CC=C[C@@H](C)[C@@H]([C@@H](C)[C@@H](O)[C@H](C)[C@@]3(O)C[C@H](O[C@H]4C[C@H](O)[C@H](O)[C@H](C)O4)[C@H](CC)[C@@H](C)O3)OC(=O)C=CC=C[C@@H]2C)C[C@H]1O[C@H]1C[C@H](O)[C@H](O)[C@H](C)O1,,0.372 µM (active)
CC[C@@]1(O)C(=O)OCc2c1cc1n(c2=O)Cc2cc3ccccc3nc2-1,,0.166 µM (active)
CCOC(=O)Nc1ccc(NCc2ccc(F)cc2)cc1N,125,
CN1CCN(c2ccc([N+](=O)[O-])c3no[n+]([O-])c23)CC1,,18.7 µM (active)
CCNC(=O)C[C@@H]1N=C(c2ccc(Cl)cc2)c2cc(OC)ccc2-n2c(C)nnc21,,0.264 µM (active)
C[C@@H]1O[C@@H](O[C@@H]2C=C3CC[C@@H]4[C@@H](CC[C@]5(C)[C@H](c6ccc(=O)oc6)CC[C@@]45O)[C@@]3(C)CC2)[C@H](O)[C@H](O)[C@H]1O,,0.0166 µM (active)
CC=C(C)C(=O)O[C@H]1C(C)=C2[C@@H]3OC(=O)[C@@](C)(O)[C@@]3(O)[C@@H](OC(=O)CCC)C[C@](C)(OC(C)=O)[C@@H]2[C@@H]1OC(=O)CCCCCCC,,0.132 µM (active)
